Assay [1] can be described thus: HepG2 liver cancer cell viability effects, profiling panel, resazurin fluorescence, 24 h, PK04 Diversity Set (AID 1172). The settings on record: higher = more signal. A general note: Resazurin is reduced to fluorescent resorufin, in cell work by metabolically active cells.
Assay [2] in a line: basal S. cerevisiae growth modulation, no modifier, primary screen, OD600, strain BY4716, 24 h, basal condition (AID 1173). The following applies: OD600, 24 h, higher = more signal, called active from +8 up or from −8 down.
Assay [3] can be described thus: MM1S myeloma cell viability, profiling panel, resazurin fluorescence, basal, 24 h, PK04 Diversity Set (AID 1174).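 Note: MM1S multiple myeloma cell line.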 The following applies: higher = more signal, called active from +8 up or from −8 down.
Assay [4] deals with Dihydroorotate dehydrogenase (quinone), mitochondrial (Plasmodium falciparum (isolate 3D7)) (UniProt Q08210). The assay is described as follows: PfDHODH enzyme inhibitors, primary screen, biochemical, C-terminal His tag, absorbance 600 nm (AID 1175).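 Note: recombinant parasite enzyme with a five histidine tag at its C terminus.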 The following applies: DCIP absorbance 600 nm, higher = more signal, called active from +8 up or from −8 down.
The nature of assay [5]: S. cerevisiae RM11-1a growth modifiers, primary screen, strain RM11-1a, OD600, basal, 24 h (AID 1177).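 Note: cultures grown under basal conditions with no added stressor.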 The following applies: OD600, 24 h, higher = more signal, called active from +8 up or from −8 down.
Assay [6] is described as follows: E. coli acrAB mutant growth effects, primary screen, E. coli filamentation inducers, strain DRC39, OD650, 24 h (AID 1178).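 Note: growth measured as culture turbidity by optical density at 650 nm.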 The following applies: higher = more signal, called active from +8 up or from −8 down.
Assay [7] in a line: E. coli acrAB mutant growth effects, primary screen, E. coli filamentation inducers, strain DRC39, OD650, 48 h (AID 1179).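 Note: screen aims at cell division blockers that make cells filament.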 The following applies: E. coli DRC39 delta-acrAB growth, higher = more signal, called active from +8 up or from −8 down.
Assay [8] can be described thus: RPMI8226 myeloma cell viability, profiling panel, resazurin fluorescence, basal, 24 h, PK04 Diversity Set (AID 1180).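 Note: RPMI8826 multiple myeloma cell line at 5000 cells per well.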 The following applies: higher = more signal.
The target of assay [9] is E3 ubiquitin-protein ligase XIAP (Homo sapiens) (UniProt P98170). As to the kind of experiment: XIAP binders, primary screen, biophysical, small-molecule microarray, fluorescence 635 nm (AID 1181).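 Note: score merges 667 nm emission and signal to noise over triplicate slides.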 The following applies: small-molecule microarray binding, higher = more signal.
The subject of assay [10] is XIP peptide (Xip251-270) binding. The assay is described as follows: small-molecule binders of XIP peptide, primary screen, biochemical, small-molecule microarray, fluorescence 635/667 nm, 0.1 µg/mL protein (AID 1182). The following applies: fluorescent protein binding, 635 nm, higher = more signal, called active from +8 up or from −8 down.
A further assay has as its system XIP peptide (Xip251-270). The assay is described as follows: small-molecule binders of XIP peptide, primary screen, biochemical, small-molecule microarray, fluorescence 635/667 nm, 0.5 µg/mL protein (AID 1183). The settings on record: small-molecule microarray binding, fluorescence 635 nm; higher = more signal.
Assay [11] is described as follows: Plasmodium falciparum growth inhibition, primary screen, strain 3D7, DAPI fluorescence, 100 nL (AID 1184).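 Note: parasites grown inside human red blood cells in medium with human serum.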 The settings on record: P. falciparum 3D7 growth, 3 d, higher = more signal.
The target of assay [12] is Homeobox protein Hox-A13 (Mus musculus) (UniProt Q62424). The assay is described as follows: inhibitors of HoxA13-DNA binding, primary screen, biochemical, fluorescence polarization, labeled oligonucleotide (AID 1185). The settings on record: 15 min, higher = more signal, called active from +8 up or from −8 down. In general terms: Fluorescence polarisation rises when a labelled molecule tumbles more slowly, as on binding a larger partner.

Assay [13] is described as follows: inhibitors of hydroxyurea-induced Chk1 phosphorylation, primary screen, imaging, HeLa, phospho-Chk1 antibody, percent positive cells (AID 1186). The settings on record: hydroxyurea-induced phospho-Chk1 immunofluorescence imaging, higher = more signal.
The nature of assay [14]: inhibitors of hydroxyurea-induced Chk1 phosphorylation, primary screen, imaging, HeLa, phospho-Chk1 nuclear intensity (AID 1187). The following applies: hydroxyurea-induced phospho-Chk1 immunofluorescence imaging, higher = more signal.

Activity calls are given as the source filed them. Unless noted, the rule behind the calls is not given here.

Chain of E3 ubiquitin-protein ligase XIAP (Homo sapiens) (P98170 whole entry, looked up): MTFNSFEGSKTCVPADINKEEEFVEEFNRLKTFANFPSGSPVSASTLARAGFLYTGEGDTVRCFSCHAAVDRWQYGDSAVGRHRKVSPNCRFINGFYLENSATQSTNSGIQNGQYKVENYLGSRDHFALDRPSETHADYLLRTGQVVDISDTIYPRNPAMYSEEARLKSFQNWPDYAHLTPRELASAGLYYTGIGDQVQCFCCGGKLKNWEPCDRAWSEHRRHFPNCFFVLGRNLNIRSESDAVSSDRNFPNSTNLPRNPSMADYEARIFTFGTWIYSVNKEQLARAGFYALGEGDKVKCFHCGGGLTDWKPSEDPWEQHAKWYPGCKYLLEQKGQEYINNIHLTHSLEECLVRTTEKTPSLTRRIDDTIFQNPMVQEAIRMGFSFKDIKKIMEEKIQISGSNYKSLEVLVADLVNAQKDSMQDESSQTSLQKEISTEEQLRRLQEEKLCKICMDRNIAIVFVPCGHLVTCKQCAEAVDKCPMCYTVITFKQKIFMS
Chain of Homeobox protein Hox-A13 (Mus musculus) (Q62424 whole entry, looked up): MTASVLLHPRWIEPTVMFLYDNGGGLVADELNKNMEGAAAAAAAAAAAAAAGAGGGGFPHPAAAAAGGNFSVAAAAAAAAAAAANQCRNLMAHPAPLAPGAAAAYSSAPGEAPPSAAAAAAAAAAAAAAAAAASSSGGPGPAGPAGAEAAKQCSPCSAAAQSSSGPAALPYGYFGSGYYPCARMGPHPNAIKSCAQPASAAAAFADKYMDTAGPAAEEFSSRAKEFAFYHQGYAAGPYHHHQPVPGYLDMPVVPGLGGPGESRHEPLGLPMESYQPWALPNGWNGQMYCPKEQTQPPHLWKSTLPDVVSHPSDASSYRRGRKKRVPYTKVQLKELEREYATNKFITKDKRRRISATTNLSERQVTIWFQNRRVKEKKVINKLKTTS
Chain of Dihydroorotate dehydrogenase (quinone), mitochondrial (Plasmodium falciparum (isolate 3D7)) (Q08210 whole entry, looked up): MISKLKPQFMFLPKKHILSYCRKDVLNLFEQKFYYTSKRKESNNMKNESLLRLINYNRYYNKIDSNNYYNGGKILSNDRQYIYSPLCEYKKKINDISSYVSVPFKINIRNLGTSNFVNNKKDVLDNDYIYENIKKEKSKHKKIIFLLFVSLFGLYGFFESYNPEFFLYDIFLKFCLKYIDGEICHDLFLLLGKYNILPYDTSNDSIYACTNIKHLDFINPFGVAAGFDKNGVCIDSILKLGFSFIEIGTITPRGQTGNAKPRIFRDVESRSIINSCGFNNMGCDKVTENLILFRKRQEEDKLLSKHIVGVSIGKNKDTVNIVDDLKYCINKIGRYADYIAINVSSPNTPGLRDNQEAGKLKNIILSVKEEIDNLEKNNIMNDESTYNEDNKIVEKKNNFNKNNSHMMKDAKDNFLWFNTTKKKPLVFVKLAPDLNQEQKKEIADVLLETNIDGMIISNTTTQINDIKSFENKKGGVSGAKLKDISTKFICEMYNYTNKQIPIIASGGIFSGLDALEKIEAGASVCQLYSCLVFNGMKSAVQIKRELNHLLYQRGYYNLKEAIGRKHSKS

As for `C=CCN1C(=O)[C@@]2(O[C@@H](CCn3cc([C@H](O)c4ccccc4)nn3)[C@H]([Si](C)(C)c3ccc(OC)cc3)[C@H]2C)c2cc(N3CCOC3=O)ccc21`, the z-score was -0.555 in assay [1]; -1.5 (inactive) in [2]; -0.365 (inactive) in assay [3]; -1.57 (inactive) in [5]; 1.41 (inactive) in assay [6]; 0.391 (inactive) in assay [7]. Moreover, the z-score was -1.24 in assay [8]; -2.71 in [11]; -4.69 (inactive) in assay [12]; -1.49 (inactive) in assay [13]; -1.43 (inactive) in assay [14]. The composite z-score in [4] was -1.47 (inactive); in [9] it was 0.076; in assay [10], 0.0505 (inactive); in the assay on XIP peptide (Xip251-270), -0.52.
Take `Cc1ccc(N2C(=O)c3ccccc3[C@@H](C(=O)NCc3ccccc3)[C@@H]2c2ccc(CO)cc2)nc1`: the z-score is 0.138 in assay [1]; 0.0819 (inactive) in assay [2]; 1.36 (inactive) in assay [3]; 1.11 (inactive) in [5]; -0.0753 (inactive) in assay [6]; -0.0787 (inactive) in assay [7]. For the same molecule, the z-score is 1.06 in [8]; -0.432 in assay [11]; -0.681 (inactive) in [12]; -0.639 (inactive) in assay [13]; -0.627 (inactive) in [14]. The composite z-score in assay [4] was 0.787 (inactive); in assay [9], 0.02; in assay [10] it was -0.337 (inactive); in the assay with XIP peptide (Xip251-270), -0.98.
Consider `O=C(CS)NCCCCCNC(=O)[C@H]1C[C@H]2C(=O)N[C@@H](Cc3ccccc3)C(=O)N2[C@H]1c1ccc(O)cc1`, for which the z-score in assay [1] is 0.0833; in [2], 0.359 (inactive); in [3] it was 1.19 (inactive); in assay [5] it was 0.895 (inactive); in assay [6] it was 0.394 (inactive); in assay [7], 0.102 (inactive). Also, the z-score in assay [8] was 0.833; in assay [11], -0.0713; in assay [12], -2.65 (inactive); in assay [13], -0.319 (inactive); in assay [14], 0.637 (inactive). Moreover, the composite z-score in assay [4] was 0.44 (inactive); in assay [9], 0.0123; in assay [10], 0.818 (inactive); in the assay on XIP peptide (Xip251-270), -0.072.
For the molecule `COc1ccc([Si](C)(C)[C@H]2[C@H](CCO)O[C@@]3(C(=O)N(Cc4ccccc4)c4ccc(N5C(=O)c6cccc7cccc5c67)cc43)[C@@H]2C)cc1`, the z-score in assay [1] was 0.175; in assay [2] it was 0.432 (inactive); in [3] it was -2.33 (inactive); in assay [5], 4.08 (inactive); in assay [6] it was 2.4 (inactive); in assay [7], 2.17 (inactive). For the same molecule, the z-score in assay [8] is -2.04; in assay [11] it was -2.48; in assay [12], 0.2 (inactive); in assay [13], -1.01 (inactive); in assay [14] it was -0.207 (inactive). The composite z-score in assay [4] was 0.386 (inactive); in [9], -0.0473; in assay [10], 1.25 (inactive); with XIP peptide (Xip251-270) it was 0.353.
On to `CC(C)N1CC=CC23O[C@@H]4/C=C\CCCOC(=O)C4[C@H]2C(=O)N(CCO)[C@@H]3C1=O` (stereo not given in full), for which the z-score in [1] is 1.09; in [2], -1.71 (inactive); in assay [3], 0.998 (inactive); in [5] it was -2.54 (inactive); in [6] it was 2.2 (inactive); in assay [7], 2.25 (inactive). The z-score in [8] was 0.855; in assay [11], -0.348; in assay [12], -5.41 (inactive); in [13], -1.32 (inactive); in assay [14], -0.544 (inactive). For the same molecule, the composite z-score in assay [4] was -1.71 (inactive); in assay [9] it was -0.16; in assay [10], 1.85 (inactive); in the assay with XIP peptide (Xip251-270), 0.122.
In the case of `CCOC(=O)C[C@H]1[C@H](OC(=O)c2ccccc2-c2ccccc2)[C@@H](NC(=O)C2CCCCC2)c2cc(OCCCO)ccc2N1C(=O)c1ccccc1`, the z-score was -0.206 in assay [1]; -0.686 (inactive) in assay [2]; 0.609 (inactive) in assay [3]; 1.33 (inactive) in assay [5]; 2.32 (inactive) in [6]; 1.37 (inactive) in assay [7]. For the same molecule, the z-score in [8] was 0.737; in assay [11] it was -1.35; in assay [12], -3.05 (inactive); in [13], -0.319 (inactive); in [14], -0.0975 (inactive). For the same molecule, the composite z-score in assay [4] was 0.684 (inactive); in [9] it was -0.0351; in assay [10] it was -0.339 (inactive); in the assay on XIP peptide (Xip251-270), 0.0325.
As to `CCCCCCc1nc(C2CC2)c(C)c2c1[Si](C(C)C)(C(C)C)OC2`, the z-score in assay [1] was 0.252; in assay [2] it was -0.875 (inactive); in [3], 1.47 (inactive); in assay [5], -2.89 (inactive); in assay [6], 1.6 (inactive); in assay [7], 0.878 (inactive). The z-score in assay [8] is 0.232; in assay [11], -2.41; in assay [12], 2.65 (inactive); in assay [13], -0.53 (inactive); in assay [14], -0.23 (inactive). In addition, the composite z-score in assay [4] is -3.54 (inactive); in assay [9], 0.109; in assay [10] it was -0.0485 (inactive); in the assay with XIP peptide (Xip251-270), -0.462.
As for `O=C1O[C@@H](c2ccccc2)[C@@H](c2ccccc2)N2[C@@H](c3ccc(O)cc3)[C@]3(C(=O)Nc4ccc(C#CC5(O)CCCCCC5)cc43)[C@@H](C(=O)Nc3nc4ccccc4s3)[C@H]12`, the z-score is 0.527 in assay [1]; -0.657 (inactive) in assay [2]; 1.19 (inactive) in assay [3]; 0.74 (inactive) in assay [5]; 0.597 (inactive) in assay [6]; 0.946 (inactive) in assay [7]. Further, the z-score in assay [8] is 0.88; in assay [11], -0.697; in assay [12], -0.586 (inactive); in assay [13] it was -0.44 (inactive); in assay [14] it was -0.169 (inactive). Also, the composite z-score was -0.067 (inactive) in [4], -0.184 in assay [9], 1.8 (inactive) in [10] and 0.756 in the assay on XIP peptide (Xip251-270).
Regarding `CN(C)CCCC[C@@H]1NC(=O)[C@@H]2C[C@H](C(=O)NCCCCCNC(=O)CS)[C@H](c3ccc(O)cc3)N2C1=O`, the z-score was -0.23 in assay [1]; -0.312 (inactive) in [2]; 1.01 (inactive) in assay [3]; -1.13 (inactive) in [5]; 0.964 (inactive) in [6]; 0.809 (inactive) in assay [7]. The z-score in assay [8] is 0.975; in assay [11], 0.386; in assay [12] it was -0.848 (inactive); in assay [13], -0.205 (inactive); in assay [14], -0.456 (inactive). The composite z-score is -1.38 (inactive) in assay [4], 0.104 in assay [9], 0.207 (inactive) in assay [10] and -0.279 in the assay on XIP peptide (Xip251-270).
In the case of `C=CC[C@]1(C(=O)NCC(O)CO)N=C(c2ccc(OCCCO)cc2)O[C@H]1c1ccccc1` (stereo not given in full), the z-score in assay [1] was 0.766; in assay [2] it was -1.49 (inactive); in assay [3] it was 0.776 (inactive); in assay [5], -1.07 (inactive); in [6], 1.44 (inactive); in assay [7] it was 0.199 (inactive). For the same molecule, the z-score is 1.01 in assay [8]; -0.851 in [11]; -5.04 (inactive) in [12]; -0.147 (inactive) in assay [13]; -0.0911 (inactive) in assay [14]. Also, the composite z-score in [4] was -0.537 (inactive); in assay [9] it was -0.0102; in assay [10] it was 0.654 (inactive); in the assay with XIP peptide (Xip251-270), 0.124.

Source of the values: PubChem BioAssay.
